This assay addresses T1, TtCas6A (TTHA0078, Cas6) (Thermus thermophilus HB8).
T1 chain: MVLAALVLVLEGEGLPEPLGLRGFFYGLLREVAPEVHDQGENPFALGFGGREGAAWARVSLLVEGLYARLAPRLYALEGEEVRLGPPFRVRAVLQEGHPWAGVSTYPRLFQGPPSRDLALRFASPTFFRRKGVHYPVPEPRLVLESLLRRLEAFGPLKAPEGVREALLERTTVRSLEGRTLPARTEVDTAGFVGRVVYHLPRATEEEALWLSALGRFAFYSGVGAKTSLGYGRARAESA
The assay is described as follows: EMSA; closing base pair; Kd in FIG. 24C only. The following applies: chain copies: 2 stated (dimer in solution); hairpin; ssRNA; [20,25]. The source says: FIG. 22 illustrates that TtCas6A and TtCas6B both cleave repeats R1 and R3 and retain their cleaved products. (A) Sequences and predicted secondary structures of T. thermophilus CRISPR repeats. Sites of cleavage are indicated with blue arrows. TtCas6e (TTHB192) cleaves repeat R2, while TtCas6A (TTHA0078) and TtCas6B (TTHB231) both cleave repeats R1 and R3. (B) Cleavage product binding affinities of TtCas6A and TtCas6B enzymes. Maltose binding protein (MBP)-fused TtCas6A or TtCas6B were bound to in 5′-radiolabelled, vitro transcribed R1 and R3 RNAs. Bound and unbound fractions were resolved by electrophoresis on a native polyacrylamide gel and visualized by phosphorimaging. The data for these and all subsequent binding assays were fit with standard binding isotherms (solid line). […] RNA cleavage was monitored using denaturing polyacrylamide gel electrophoresis. […]
To test the importance of the stem sequence for substrate RNA recognition by TtCas6A, a series of EMSAs was performed using R1 repeat-derived RNAs that carried single base pair substitutions (C-G→A-U). […] This is consistent with the observation that the lower three C-G base pairs are specifically read out by Arg129. The binding defect observed upon mutation of the closing (uppermost) base pair could be due to loss of stability of the stem-loop structure, which is determined by the closing base-pair (Serra et al, 1993). […]
Background: Mobility shift assays separate free from complexed probe on a gel.
With GUUGCAAGGGAUUGAGCCCAGUAAUGGGAU, the binding signal was ~5 fold lower affinity than wild-type RNA.
